Records with an inconclusive call do not appear. The source holds several records for some structures; these can differ, active in one and inactive in another. Activity calls are given as the source filed them. Unless noted, calls follow the shape of the dose curve; as a rule, active = well fitted curve in the direction sought with a large enough effect in the repeat runs; inconclusive = weak or mixed curves; inactive = no such curve, though single readings can be large; an effect the other way counts as inactive or inconclusive.
Assays:
[1] = molecular target: Retinoic acid receptor RXR-alpha (Homo sapiens) (UniProt P19793); test: qHTS assay to identify small molecule agonists of the RXR signaling pathway (AID 1159527; calls by dose curve; also: nearly all actives have a fitted effect of over 35% in size; also: potency is read from the fitted curve at half-maximal effect)
Summary of the method: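 qHTS of the Tox21 10K library in GeneBLAzer RXR-alpha HEK 293T cells carrying a beta-lactamase reporter […]; 16 hr treatment, 9-cis retinoic acid as agonist control, FRET read-out.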

[2] = qHTS assay to identify small molecule agonists of the RXR signaling pathway - cell viability counter screen (AID 1159529); also: nearly all actives have a fitted effect of over 50% in size; also: potency is read from the fitted curve at half-maximal effect
Summary of the method: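 Cell viability is measured by CellTiter-Glo luminescence, 30 min at room temperature, in wells already read for beta-lactamase. Engineered HEK 293T cells (RXR-alpha-UAS-bla) are dosed 16 hr at 37 C. Tetraoctyl ammonium bromide serves as positive control.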

[3] = qHTS assay to identify small molecule antagonists of the retinoid acid receptor (RAR) signaling pathway - cell viability counter screen (AID 1159551); also: nearly all actives have a fitted effect of over 35% in size
Summary of the method: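 In this counter screen, the RARE-luciferase line C3RL4 was exposed for 6 h at 37 C and 5% CO2 to compounds with retinol at 1 uM final. Cellular ATP, read by luminescence, served as the viability measure.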

[4] = qHTS assay to identify small molecule agonists of the retinoic acid receptor (RAR) signaling pathway (AID 1159553); details: C3RL4 RARE luciferase reporter, agonist, 6 h; activation: at 73.3 µM (top of the series) unless noted
Summary of the method: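 In this cell-based screen, 1,000 C3RL4 cells per well were cultured overnight, dosed with test chemicals in DMSO for 6 hr, and assessed for RARE luciferase luminescence.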

[5] = qHTS assay to identify small molecule antagonists of the estrogen related receptor (ERR) signaling pathway from Tox21 library - cell viability counter screen (AID 1224834); also: nearly all actives have a fitted effect of over 30% in size; also: potency is read from the fitted curve at half-maximal effect
Summary of the method: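 Counter screen run in ERR cells (2,000 cells/well): cells pre-incubated 6 h, then treated with compounds for 17.5 h at 37 C. Fluorescence was read 30 min after CellTiter-Fluor addition.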

[6] = molecular target: Luciferin 4-monooxygenase (Photinus pyralis) (UniProt P08659); test: qHTS assay to identify small molecule inhibitors of firefly luciferase (AID 1224835); also: nearly all actives have a fitted effect of over 25% in size
Summary of the method: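 Inhibition of purified Photinus luciferase is measured by luminescence. Substrate levels (D-luciferin, ATP) sit at their KM values. Each compound is tested in a concentration series.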

[7] = qHTS assay to identify small molecule agonists of the constitutive androstane receptor (CAR) signaling pathway - cell viability counter screen (AID 1224836); also: nearly all actives have a fitted effect of over 45% in size
Summary of the method: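 Counter screen multiplexed with the CAR reporter readout: HepG2 cells co-transfected with hCAR and the CYP2B6-2.2kb construct receive a 15-concentration compound series and 0.75 uM PK11195 (final), then CellTiter-Fluor fluorescence is read after 23 h.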

[8] = qHTS assay to identify small molecule antagonists of the constitutive androstane receptor (CAR) signaling pathway - cell viability counter screen (AID 1224837); also: nearly all actives have a fitted effect of over 45% in size
Summary of the method: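 CITCO at 50 nM final was added alongside compounds (15 concentrations) to double-stable hCAR/CYP2B6-2.2kb HepG2 cells. Following 23 hr at 37 C, cell viability was quantified by CellTiter-Fluor fluorescence intensity.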

[9] = molecular target: Nuclear receptor subfamily 1 group I member 3 (Homo sapiens) (UniProt Q14994); test: qHTS assay to identify small molecule antagonists of the constitutive androstane receptor (CAR) signaling pathway (AID 1224838); also: nearly all actives have a fitted effect of over 40% in size; also: potency is read from the fitted curve at half-maximal effect
Summary of the method: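 Inhibition of CITCO-driven (50 nM final) CYP2B6 reporter expression is measured in HepG2 cells stably carrying hCAR. Fifteen compound concentrations are applied for 24 h at 37 C, followed by luciferase luminescence.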

[10] = molecular target: Nuclear receptor subfamily 1 group I member 3 (Homo sapiens) (UniProt Q14994); test: qHTS assay to identify small molecule agonists of the constitutive androstane receptor (CAR) signaling pathway (AID 1224839); also: nearly all actives have a fitted effect of over 15% in size; also: potency is read from the fitted curve at half-maximal effect
Summary of the method: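 A 15-concentration quantitative screen uses HepG2 cells co-transfected stably with human CAR and CYP2B6-2.2kb reporter. Treatment lasts 24 h with 0.75 uM PK11195 final present; ONE-Glo luminescence is the signal.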

[11] = qHTS assay to identify small molecule antagonists of the estrogen related receptor signaling pathway with the pleiotropic PPARgamma coactivator (PGC) from Tox21 10K library - cell viability counter screen (AID 1224840; active = well fitted cell-killing curve with a large enough effect in the repeat runs, not every such curve was filed as active; also: nearly all actives have a fitted effect of over 40% in size; also: potency is read from the fitted curve at half-maximal effect)
Summary of the method: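 Readout: fluorescence intensity from CellTiter-Fluor after 30 min at 37 C/5% CO2. Preceded by 17.5 h treatment of PGC/ERR cells with DMSO-dissolved compounds, added 6 h post-seeding.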

[12] = qHTS assay to identify small molecule agonists of the hypoxia (HIF-1) signaling pathway - cell viability counter screen (AID 1224844; calls by dose curve; also: nearly all actives have a fitted effect of over 50% in size; also: potency is read from the fitted curve at half-maximal effect)
Summary of the method: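 In this counter screen, HRE-bla ME-180 cell viability after 17 hrs of compound exposure at 37C was read by CellTiter-Glo luminescence, multiplexed with the beta-lactamase reporter measurement.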

[13] = qHTS assay to identify small molecule agonists of the hypoxia (HIF-1) signaling pathway (AID 1224846; active = well fitted activation curve with a large enough effect in the signal ratio in the repeat runs, not every such curve was filed as active; the % refers to the signal ratio)
Summary of the method: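 ME-180 HRE-bla reporter cells; compounds in DMSO, 17 h at 37C; read-out beta-lactamase via CCF4-AM FRET.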

[14] = qHTS assay to identify small molecule agonists of H2AX - cell viability counter screen (AID 1224847; calls by dose curve; also: top concentration of the series differs between compounds; nearly all actives have a fitted effect of over 30% in size)
Summary of the method: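 We seed wild-type CHO-K1 cells overnight, treat them for 3 hr at 37C with compounds in 15-concentration series, and quantify remaining viability by CellTiter-Glo luminescence.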

[15] = qHTS assay to identify small molecule agonists of H2AX (AID 1224845; active = well fitted activation curve with a large enough effect in the signal ratio in the repeat runs, not every such curve was filed as active; the % refers to the signal ratio; also: potency is read from the fitted curve at half-maximal effect)
Summary of the method: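 Phospho-H2AX Ser139 measured by HTRF (ex 320 nm; em 665 and 620 nm) after 24 hr antibody incubation. Compounds, 15 concentrations, 0.76% DMSO, were applied to CHO-K1 cells for 3hr at 37C before lysis.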

[16] = molecular target: Thyrotropin receptor (Homo sapiens) (UniProt P16473); test: qHTS assay to identify small molecule agonists of the thyroid stimulating hormone receptor (TSHR) signaling pathway (AID 1224843; calls by dose curve; also: nearly all actives have a fitted effect of over 45% in size)
Summary of the method: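 Agonist activity read as cAMP rise via d2/cryptate HTRF competition, 1 h room-temperature detection, in HEK293 cells expressing TSHR. Fifteen-point titrations, each run in triplicate, with a 30 min room-temperature incubation beforehand.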

[17] = qHTS assay to identify small molecule antagonists of the estrogen related receptor signaling pathway with the pleiotropic PPARgamma coactivator (PGC) from Tox21 10K library (AID 1224841; call rule not given here; also: actives are mostly falling curves and most rising ones were filed inactive; nearly all actives have a fitted effect of over 50% in size; also: potency is read from the fitted curve at half-maximal effect)
Summary of the method: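 One-Glo luminescence, measured after half an hour at room temperature, quantified reporter output of PGC/ERR cells. These had been plated at 2,000 per well, incubated 6 h, dosed with compounds in DMSO, then kept 18 h at 37 C.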

[18] = qHTS assay to identify small molecule antagonists of the estrogen related receptor (ERR) signaling pathway - cell viability counter screen (AID 1224818)
Summary of the method: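 Viability of ERR cells, CellTiter-Fluor fluorescence; 17.5 h compound exposure at 37 C, DMSO vehicle; 30 min reagent incubation at 37 C/5% CO2.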

[19] = qHTS assay to identify small molecule antagonists of the estrogen related receptor signaling pathway with the pleiotropic PPARgamma coactivator (PGC) cell viability counter screen (AID 1224822)
Summary of the method: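 17.5 h compound treatment of PGC/ERR cells at 37 C; readout CellTiter-Fluor fluorescence; run alongside the PGC/ERR antagonist screen to flag cytotoxic compounds.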

Measured: Potency

Sequence of Nuclear receptor subfamily 1 group I member 3 (Homo sapiens) (Q14994 whole entry, looked up): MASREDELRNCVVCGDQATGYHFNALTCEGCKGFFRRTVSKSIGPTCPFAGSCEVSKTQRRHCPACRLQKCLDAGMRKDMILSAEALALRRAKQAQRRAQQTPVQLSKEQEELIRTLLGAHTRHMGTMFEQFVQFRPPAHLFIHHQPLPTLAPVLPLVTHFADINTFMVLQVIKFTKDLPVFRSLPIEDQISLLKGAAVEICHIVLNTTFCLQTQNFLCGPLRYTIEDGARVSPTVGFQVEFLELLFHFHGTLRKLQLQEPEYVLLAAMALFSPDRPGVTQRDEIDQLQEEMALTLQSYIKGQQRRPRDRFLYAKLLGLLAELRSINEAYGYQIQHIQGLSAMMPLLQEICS
Sequence of Thyrotropin receptor (Homo sapiens) (P16473 whole entry, looked up): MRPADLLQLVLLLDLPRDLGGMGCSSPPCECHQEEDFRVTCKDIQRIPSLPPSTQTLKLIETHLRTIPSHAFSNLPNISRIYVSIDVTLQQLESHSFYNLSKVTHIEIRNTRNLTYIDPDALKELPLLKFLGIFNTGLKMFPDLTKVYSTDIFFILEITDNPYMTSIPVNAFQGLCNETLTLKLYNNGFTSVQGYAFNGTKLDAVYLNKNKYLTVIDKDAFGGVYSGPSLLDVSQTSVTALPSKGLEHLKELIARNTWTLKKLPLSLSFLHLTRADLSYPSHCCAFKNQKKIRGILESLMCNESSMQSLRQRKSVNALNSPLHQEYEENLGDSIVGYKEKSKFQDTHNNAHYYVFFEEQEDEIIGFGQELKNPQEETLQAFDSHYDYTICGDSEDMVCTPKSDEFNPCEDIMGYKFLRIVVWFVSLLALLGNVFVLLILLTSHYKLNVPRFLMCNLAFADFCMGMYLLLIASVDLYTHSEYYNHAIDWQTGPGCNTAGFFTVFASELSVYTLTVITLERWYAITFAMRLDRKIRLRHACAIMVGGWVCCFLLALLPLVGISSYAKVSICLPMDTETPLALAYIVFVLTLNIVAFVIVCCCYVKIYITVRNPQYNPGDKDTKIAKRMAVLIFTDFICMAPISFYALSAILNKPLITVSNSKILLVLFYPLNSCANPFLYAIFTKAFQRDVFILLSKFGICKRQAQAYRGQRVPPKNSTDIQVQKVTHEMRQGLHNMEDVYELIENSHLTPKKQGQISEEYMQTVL
Sequence of Luciferin 4-monooxygenase (Photinus pyralis) (P08659 whole entry, looked up): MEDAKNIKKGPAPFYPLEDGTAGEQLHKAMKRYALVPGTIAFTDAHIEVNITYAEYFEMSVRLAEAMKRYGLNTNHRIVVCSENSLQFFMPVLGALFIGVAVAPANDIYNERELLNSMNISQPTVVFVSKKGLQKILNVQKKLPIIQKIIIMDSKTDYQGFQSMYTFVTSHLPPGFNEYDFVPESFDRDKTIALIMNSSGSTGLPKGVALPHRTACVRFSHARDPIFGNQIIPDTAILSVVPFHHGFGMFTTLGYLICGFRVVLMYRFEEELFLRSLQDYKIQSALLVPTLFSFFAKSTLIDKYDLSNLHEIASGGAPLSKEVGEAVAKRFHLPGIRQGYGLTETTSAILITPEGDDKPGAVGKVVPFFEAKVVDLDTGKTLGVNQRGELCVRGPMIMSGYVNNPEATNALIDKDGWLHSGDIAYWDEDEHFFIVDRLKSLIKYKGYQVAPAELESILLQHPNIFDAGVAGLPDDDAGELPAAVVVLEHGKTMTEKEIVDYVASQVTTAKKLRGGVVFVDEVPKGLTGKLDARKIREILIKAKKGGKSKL
Sequence of Retinoic acid receptor RXR-alpha (Homo sapiens) (P19793 whole entry, looked up): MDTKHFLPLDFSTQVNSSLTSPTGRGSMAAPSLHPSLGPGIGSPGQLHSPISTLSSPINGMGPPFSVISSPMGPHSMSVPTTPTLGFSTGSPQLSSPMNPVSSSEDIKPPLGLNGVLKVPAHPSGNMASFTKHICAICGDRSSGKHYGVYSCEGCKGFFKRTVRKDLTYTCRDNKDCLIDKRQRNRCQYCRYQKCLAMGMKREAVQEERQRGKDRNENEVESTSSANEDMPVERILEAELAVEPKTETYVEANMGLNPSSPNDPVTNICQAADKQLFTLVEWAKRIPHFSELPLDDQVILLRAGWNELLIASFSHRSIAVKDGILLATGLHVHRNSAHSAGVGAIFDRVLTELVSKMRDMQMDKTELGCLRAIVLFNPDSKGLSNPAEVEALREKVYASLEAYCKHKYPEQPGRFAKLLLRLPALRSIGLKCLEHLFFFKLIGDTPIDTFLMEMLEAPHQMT

COP(N)(=O)SC (configuration not stated)
not listed: [15] | [16] | [17] | [18] | [19]
inactive: all other assays above

CCCCCCCCCCCC#N
not listed: [4] | [16] | [17] | [18] | [19]
inactive: all other assays above

c1ccc(-c2ccccc2)cc1
not listed: [9] | [10] | [15] | [17] | [18] | [19]
inactive: all other assays above

O=c1ccc(=O)[nH][nH]1
not listed: [4] | [9] | [10] | [15] | [18] | [19]
inactive: all other assays above

O=NN1CCCC1
11.5 µM (active) and inactive: [12]
16.7 µM (active) and inactive: [15]
28.6 µM (active) and inactive: [9]
45.3 µM (active) and inactive: [5]
not listed: [6] | [7] | [8] | [17] | [18] | [19]
inactive: all other assays above

ClCCBr
not listed: [4] | [15] | [16] | [18] | [19]
inactive: all other assays above

Nc1ccc(Cc2ccc(N)cc2)cc1
not listed: [10] | [17] | [18] | [19]
inactive: all other assays above

CCC12COCN1COC2
not listed: [4] | [15] | [17] | [18] | [19]
inactive: all other assays above

Cn1cc(-c2ccccc2)c(=O)c(-c2cccc(C(F)(F)F)c2)c1
not listed: [5] | [18] | [19]
inactive: all other assays above

O=C1CCCN1
not listed: [4] | [16] | [17] | [18] | [19]
inactive: all other assays above

COc1ccc2c3c1O[C@H]1[C@@H](O)C=C[C@H]4[C@@H](C2)N(C)CC[C@@]341
42.6 µM (active) and inactive: [5] | [11]
23.9 µM (active) and inactive: [17]
not listed: [4] | [9] | [10] | [15] | [18] | [19]
inactive: all other assays above

CN1C(=O)CN=C(c2ccccc2)c2cc(Cl)ccc21
not listed: [6] | [18] | [19]
inactive: all other assays above

Cc1[nH]c(=O)n(C(C)(C)C)c(=O)c1Cl
not listed: [6] | [16] | [17] | [18] | [19]
inactive: all other assays above

O=C(O)c1ccccn1
not listed: [4] | [16] | [17] | [18] | [19]
inactive: all other assays above

CC(C)NC(=O)N1CC(=O)N(c2cc(Cl)cc(Cl)c2)C1=O
30.6 µM (active) and inactive: [17]
not listed: [4] | [18] | [19]
inactive: all other assays above

C#CCN(C)[C@H](C)Cc1ccccc1
not listed: [6] | [9] | [10] | [13] | [16] | [17] | [18] | [19]
inactive: all other assays above

C#CC(C)(C)NC(=O)c1cc(Cl)cc(Cl)c1
not listed: [6] | [17] | [18] | [19]
inactive: all other assays above

CCOP(=S)(OCC)SCCSCC
not listed: [6] | [16] | [17] | [18] | [19]
inactive: all other assays above

O=[N+]([O-])c1ccc(Oc2ccc(Cl)cc2Cl)cc1
active: [1] 696 nM
43.9 µM (active) and inactive: [2]
54.8 µM (active) and inactive: [10]
not listed: [4] | [6] | [14] | [18] | [19]
inactive: all other assays above

NCCc1ccc(O)cc1
48.6 µM (active) and inactive: [2]
not listed: [1] | [13] | [16] | [17]
inactive: all other assays above
